From PubChem BioAssay AID1159580 (chemical genetic matrix, 2015)
Out of some 5,500 compounds screened, about 2,000 (36%) were called active. Roughly 18% stayed inconclusive and do not appear here. Cut-off read from the data, not from the text of the source: active = normalized growth mostly below about 0.91 (no sharp cut-off); inconclusive = no clear call, values can overlap the other calls; inactive = mostly above about 0.92. Some of the results follow.

Test: chemical genetic growth profiling, strain panel (AID 1159580);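 note: tested at 20 µM; growth read once vehicle control cultures reached saturation at 30 °C; 1 = growth at the plate median or of vehicle wells; lower values mean less growth of the strain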
Conditions: S. cerevisiae deletion strains, growth OD

Measured: normalized growth

CC(C)(O)[C@@H]1CC[C@](C)([C@H]2[C@@H](O)C[C@@]3(C)C4C[C@H](O[C@@H]5O[C@H](CO)[C@@H](O)[C@H](O)[C@H]5O)C5C(C)(C)[C@@H](O[C@@H]6OC[C@@H](O)[C@H](O)[C@H]6O)CC[C@@]56C[C@@]46CC[C@]23C)O1 (stereo not given in full)
inactive: locus YAL021C, strain ccr4, active compounds read low 0.988 | locus YAL026C, strain drs2, active compounds read low 0.986 | locus YAL030W, strain snc1, active compounds read low 0.99 | locus YBL061C, strain skt5, active compounds read low 0.999 | locus YBR009C, strain hhf1, active compounds read low 1.01 | locus YBR023C, strain chs3, active compounds read low 0.998 | locus YBR171W, strain sec66, active compounds read low 0.989 | locus YBR231C, strain swc5, active compounds read low 1 | locus YBR279W, strain paf1, active compounds read low 0.991 | locus YCL011C, strain gbp2, active compounds read low 0.995 | locus YCL016C, strain dcc1, active compounds read low 1 | locus YCL061C, strain MRC1, active compounds read low 1 | locus YCL069W, strain vba3, active compounds read low 0.981 | locus YCR088W, strain abp1, active compounds read low 0.986 | locus YDL005C, strain med2, active compounds read low 0.977 | locus YDL040C, strain nat1, active compounds read low 0.985 | locus YDR001C, strain nth1, active compounds read low 0.991 | locus YDR069C, strain doa4, active compounds read low 0.975 | locus YDR137W, strain rgp1, active compounds read low 1.04 | locus YDR159W, strain sac3, active compounds read low 0.966 | locus YDR195W, strain ref2 0.931 | locus YDR297W, strain sur2, active compounds read low 1 | locus YDR334W, strain swr1, active compounds read low 0.959 | locus YDR335W, strain msn5, active compounds read low 0.986 | locus YDR392W, strain spt3, active compounds read low 0.997 | locus YEL003W, strain gim4, active compounds read low 0.991 | locus YEL037C, strain rad23, active compounds read low 0.974 | locus YEL061C, strain CIN8 (second series), active compounds read low 0.985 | locus YER015W, strain faa2, active compounds read low 0.998 | locus YER016W, strain bim1, active compounds read low 1 | locus YER111C, strain swi4, active compounds read low 0.979 | locus YER155C, strain BEM2 (second series), active compounds read low 1 | locus YFR010W, strain ubp6, active compounds read low 0.989 | locus YGL167C, strain pmr1, active compounds read low 0.979 | locus YGL173C, strain kem1, active compounds read low 0.99 | locus YGL227W, strain vid30, active compounds read low 0.999 | locus YGL240W, strain doc1, active compounds read low 1 | locus YGL253W, strain hxk2, active compounds read low 0.988 | locus YHR013C, strain ard1, active compounds read low 0.976 | locus YHR027C, strain rpn1, active compounds read low 0.998 | locus YHR030C, strain SLT2, active compounds read low 0.954 | locus YHR079C, strain IRE1, active compounds read low 0.96 | locus YHR142W, strain chs7, active compounds read low 0.978 | locus YJL092W, strain hpr5, active compounds read low 0.995 | locus YJL095W, strain BCK1 (second series), active compounds read low 0.981 | locus YJL095W, strain BCK1, active compounds read low 1.05 | locus YJL115W, strain asf1, active compounds read low 0.978 | locus YJL129C, strain trk1, active compounds read low 0.989 | locus YJL154C, strain vps35, active compounds read low 0.972 | locus YJL164C, strain tpk1, active compounds read low 1 | locus YJL166W, strain qcr8, active compounds read low 0.987 | locus YJL187C, strain SWE1, active compounds read low 0.993 | locus YJR066W, strain TOR1, active compounds read low 0.92 | locus YKL160W, strain elf1, active compounds read low 0.996 | locus YKR026C, strain gcn3, active compounds read low 0.992 | locus YKR091W, strain srl3, active compounds read low 0.993 | locus YLL001W, strain dnm1, active compounds read low 1 | locus YLL026W, active compounds read low 1 | locus YLL041C, strain sdh2, active compounds read low 0.98 | locus YLR027C, strain aat2, active compounds read low 1.02 | locus YLR113W, strain HOG1, active compounds read low 1.1 | locus YLR221C, strain rsa3, active compounds read low 1 | locus YLR258W, strain gsy2, active compounds read low 0.979 | locus YLR262C, strain YPT6 (second series), active compounds read low 0.998 | locus YLR320W, strain mms22, active compounds read low 0.996 | locus YLR342W, strain FKS1, active compounds read low 1 | locus YLR357W, strain rsc2, active compounds read low 0.967 | locus YLR370C, strain arc18, active compounds read low 0.986 | locus YLR384C, strain iki3, active compounds read low 1 | locus YML120C, strain ndi1, active compounds read low 0.98 | locus YMR058W, strain fet3, active compounds read low 0.994 | locus YMR125W, strain sto1, active compounds read low 0.984 | locus YMR129W, active compounds read low 0.995 | locus YMR205C, strain PFK2, active compounds read low 0.976 | locus YMR231W, strain pep5, active compounds read low 0.991 | locus YNL071W, strain lat1, active compounds read low 0.972 | locus YNL183C, strain NPR1, active compounds read low 0.985 | locus YNL209W, strain ssb2, active compounds read low 0.987 | locus YNL248C, strain rpa49, active compounds read low 0.981 | locus YNL322C, strain KRE1 (second series), active compounds read low 0.989 | locus YNR049C, strain mso1, active compounds read low 0.994 | locus YOR001W, strain rrp6, active compounds read low 0.972 | locus YOR070C, strain gyp1, active compounds read low 1 | locus YOR080W, strain dia2, active compounds read low 0.987 | locus YOR083W, strain WHI5, active compounds read low 1 | locus YOR106W, strain vam3, active compounds read low 0.99 | locus YOR231W, strain MKK1, active compounds read low 0.95 | locus YOR265W, strain rbl2, active compounds read low 0.993 | locus YOR270C, strain vph1, active compounds read low 0.793 | locus YOR290C, strain snf2, active compounds read low 1.01 | locus YPL051W, strain arl3, active compounds read low 1.01 | locus YPL078C, strain atp4, active compounds read low 0.975 | locus YPL106C, strain sse1, active compounds read low 0.975 | locus YPL240C, strain hsp82, active compounds read low 0.989 | locus YPL256C, strain CLN2, active compounds read low 0.974
